Assay outcomes: PubChem BioAssay, National Center for Advancing Translational Sciences (NCATS)
HT1080NT lethal: qHTS for induction of synthetic lethality in tumor cells producing 2HG: qHTS for the HT-1080-NT fibrosarcoma cell line; HT-1080-NT fibrosarcoma viability, CellTiter-Glo ATP luminescence, 48 h; Potency, µM (series often up to 46.1 µM), inactives show at the highest dose activity, negative = less viability, hits mostly cytotoxic; actives 1.6% (n = 360,000); AID 686970, 2013;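 also: NT is the 2HG producing partner of a matched IDH1 knockdown line; potency is read from the fitted curve at half-maximal effect; 0% = DMSO-treated cells and -100% = media-only wells without cells; nearly all actives have a fitted effect of over 55% in size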
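Toxicity toward the 2HG-producing NT line was scored as %Activity, normalised to DMSO and no-cell wells, from CellTiter-Glo luminescence after 48 hours' treatment.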
IL-1B inflam inh: qHTS for Inhibitors of Inflammasome Signaling: IL-1-beta AlphaLISA Primary Screen. actives 4.7% (n = 360,000). activity change, % at 57.5 µM. THP-1 LPS/ATP IL-1B secretion, AlphaLISA, 16 h; hits give low values; in the data active = activity change below about -50%; inconclusive = mostly about -30% to -49%
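Secreted IL-1B measured by AlphaLISA bead assay after 16 h compound exposure of THP-1 cells; compounds (final up to 57.5 uM) added 1 h before LPS (250 ng/mL) and ATP (1.25 mM) stimulation; lower signal means less secretion.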
DT40 TDP1 no CPT: qHTS for Inhibitors of human tyrosyl-DNA phosphodiesterase 1 (TDP1): qHTS in cells in absence of CPT; Potency, µM (top dose mostly 46.2 µM), for inactives: at the top dose activity change, negative = growth inhibition, actives largely listed as inhibitors; actives 15% (n = 420,000); DT40 Tdp1-/- hTDP1 cells, no CPT, ATP luminescence, 48 h; AID 686978, 2013; also: potency is read from the fitted curve at half-maximal effect; nearly all actives have a fitted effect of over 55% in size
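No-CPT arm: Tdp1-/-;hTDP1 DT40 cells (400/well) plus compounds, incubated ≥48 hr at 37 °C. Readout CellTiter-Glo luminescence.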
DT40 TDP1 CPT: qHTS for Inhibitors of human tyrosyl-DNA phosphodiesterase 1 (TDP1): qHTS in cells in presence of CPT. Potency, µM (highest dose often 46.2 µM), without a hit: at the top dose activity change, negative = growth inhibition, actives largely listed as inhibitors. actives 12% (n = 420,000). chicken DT40 Tdp1-/-;hTDP1 cells + 20 nM CPT, ATP luminescence, 48 h; also: potency is read from the fitted curve at half-maximal effect; nearly all actives have a fitted effect of over 55% in size
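Chicken DT40 Tdp1-/- cells complemented with human TDP1, 400 cells/well, exposed to compounds plus 20 nM camptothecin for at least 48 h at 37 C; viability read as ATP content by CellTiter-Glo luminescence.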
HT1080 IDH1KD tx: qHTS for induction of synthetic lethality in tumor cells producing 2HG: qHTS for the HT-1080-IDH1KD cell line | actives 2% (n = 360,000) | HT-1080 IDH1 knockdown viability, ATP luminescence, 48 h | AID 686971, 2013 | Potency, µM (series often up to 46.1 µM), for inactives: at the top dose activity, negative = toxicity, hits mostly cytotoxic;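 also: potency is read from the fitted curve at half-maximal effect; 0% = DMSO wells and -100% = cell-free medium wells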
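HT-1080-IDH1KD cells (IDH1 knocked down), 750/well in RPMI with 5% FBS, treated with compound 48 h at 37 degrees C. Viability by CellTiter-Glo luminescence, normalised to DMSO and no-cell wells; concentration-response curves classed.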
* = called active by the depositor; ? = inconclusive; / = no result shown; [ ] = remark or other dose. A selection: hits, their analogues and other compounds. The true share with any hit is near 19%. Unless noted, calls follow the shape of the dose curve; as a rule, active = well fitted curve in the direction sought with a large enough effect; inconclusive = small, poorly fitted or top-dose-only effect, or another doubt; inactive = no such curve, though single readings can be large; an effect the other way counts as inactive or inconclusive. Unless noted, % is scaled to controls: 0 for no effect and ±100 for the full control effect.

SMILES	HT1080NT lethal	IL-1B inflam inh	DT40 TDP1 no CPT	DT40 TDP1 CPT	HT1080 IDH1KD tx
OC(c1ccc(F)c(F)c1)c1nc(-c2ccccc2)cs1 (configuration not stated)	-10.2%	-2.5	?	?	-12.8%
COc1ccc(-c2nnn(CC(=O)NCCc3c[nH]c4ccccc34)n2)cc1OC	9.3%	0.0	?	?	-0.8%
C=CCn1c(O)c(N=NC(=O)CNC(=O)c2ccco2)c2ccccc21	?	36.7	4.11µM*	6.51µM*	20.6µM*
COc1ccc(S(=O)(=O)N2CCN(c3nc(C)cc(C)n3)CC2)cc1	-1.9%	-1.3	-4.7%	-17.5%	-11.6%
COc1cccc(CN(C)c2nc(-c3cccs3)nc3ccccc23)c1	-29.4%	-18.0	20.6µM*	18.4µM*	?
CCCCNC(=O)c1nc(C2CCN(S(=O)(=O)c3ccccc3C(F)(F)F)CC2)oc1-c1ccccc1	1.2%	2.7	16.4µM*	23.1µM*	7.1%
OCCN1CCN(CC#CCC(c2ccccc2)c2ccccc2)CC1	-14.1%	-26.9	?	?	-3.7%
CC1(C(=O)NS(=O)(=O)c2cccc(OC(F)F)c2)CCN1C(=O)CC(c1ccccc1)c1ccccc1 (configuration not stated)	6.2%	48.8	?	?	13.7%
CC(Oc1ncnc2ccccc12)C(=O)Nc1cccc(S(=O)(=O)N2CCOCC2)c1 (configuration not stated)	4.9%	4.4	-4.5%	1.2%	10.1%
Cc1ccc(OCCN2C(=O)C(=O)c3cccc(C)c32)cc1	-0.9%	1.6	2.91µM*	2.31µM*	11.0%
Cc1ccc(S(=O)(=O)NC(=O)C2(C)CCN2C(=O)Cc2ccc(-c3ccccc3)cc2)cc1 (configuration not stated)	-7.8%	7.4	2.0%	11.6%	2.9%
COc1ccc(NC(=O)CN(C)S(=O)(=O)c2ccc3c(c2)CCCN3C(C)=O)cc1Cl	/	/	20.6µM*	?	/
O=C(Cn1c2c(sc1=O)C1c3ccccc3OCC1CS2)Nc1ccc(Cl)cc1 (configuration not stated)	-4.0%	18.1	?	?	-1.5%
CCN(CC)c1ccc(CNc2ccc3c(c2)ncn3CC)cc1	0.5%	-96.0*	-26.3%	?	0.3%
O=c1[nH]c(=S)[nH]cc1Oc1ccc(Cl)cc1	6.0%	9.8	-14.5%	-25.5%	5.8%
C=CCn1c(O)c(C2=c3ccccc3=NC2=O)s/c1=N/c1nccs1	2.8%	14.6	?	?	0.0%
Fc1ccc(NCc2nnc(SCc3nnc(-c4ccccc4)o3)n2CC2CCCO2)cc1 (configuration not stated)	-3.5%	-10.0	-13.5%	-2.8%	0.4%
CCCc1cc2c(=O)c(-c3ccccn3)coc2cc1OC	?	-7.7	8.2µM*	?	4.1%[9.24 µM]
O=C(NCc1nnnn1-c1ccc(F)cc1)c1ccc2c(c1)OCO2	-3.6%	0.0	-27.6%	-28.2%	-3.2%
O=C(Nc1ccc(Cl)c(Cl)c1)Nc1nnc(-c2ccncc2)s1	?	23.6	3.66µM*	3.26µM*	?
CC(C)c1nn2c(=O)cc(COC(=O)c3ccccc3NC(=O)c3cccs3)nc2s1	/	/	7.31µM*	7.31µM*	/
CN1CCN(c2cc(N3CCc4ccccc4C3)c(F)cc2[N+](=O)[O-])CC1	-2.4%	-51.2*	20.6µM*	16.4µM*	-24.5%
CCOC(=O)c1ccc(/C=C2\c3ccccc3C(=O)N2c2ccccc2)cc1F	-6.9%	72.9	?	18.4µM*	-0.5%
O=C(NC1CCCN(Cc2ccc(Cl)cc2)C1)c1cnc2ccccn2c1=O (configuration not stated)	-6.0%	2.2	18.4µM*	?	-16.6%
C=C1CCN([C@@H](Cc2ccccc2)C(=O)NCCCc2ccccc2)S(=O)(=O)c2ccccc21	-9.0%	4.4	?	23.1µM*	-8.0%
SMILES	HT1080NT lethal	IL-1B inflam inh	DT40 TDP1 no CPT	DT40 TDP1 CPT	HT1080 IDH1KD tx
COc1ccc(CN2CCC(CO)(Cc3ccccc3)CC2)cc1Cn1cccn1	0.2%	?	-2.1%	2.4%	-5.8%
COc1ccc(C(=O)C2CCCN(Cc3cccn3-c3ccccn3)C2)c(OC)c1 (configuration not stated)	6.51µM*	-92.8*	6.51µM*	8.2µM*	14.6µM*
CCN1CCN(Cc2ccc(NC(=O)c3ccc(C)c(NC(=O)C4=NN(c5ccccc5)C(=O)C4)c3)cc2C(F)(F)F)CC1	-8.0%	16.5	?	?	-0.1%
O=C(Nc1ccccc1)c1cc(C2COCCN2C(=O)c2cccs2)on1 (configuration not stated)	9.0%	87.0	-21.6%	-16.9%	0.0%
COc1ncc2nc(-c3ccccc3)c(=O)n(-c3ccccc3)c2n1	/	/	32.9%	-3.8%	/
Cc1cc(C)c2nc(N3CCC(C(=O)N4CCN(c5ncccn5)CC4)CC3)sc2c1	-19.7%	-78.3*	?	16.4µM*	0.7%[9.24 µM]
O=C(Nc1cccc(OC(F)(F)F)c1)C1Cc2c(-c3ccc4c(c3)OCO4)ccnc2O1 (configuration not stated)	?	-4.7	20.6µM*	16.4µM*	23.1µM*
COc1ccc(OC)c(NC(=O)COC(=O)/C=C/c2ccc(Cl)cc2)c1	13.8%	7.2	-0.7%	-5.3%	12.0%
CCNC(=O)N1C(=O)C2(OCCO2)c2ccccc21	3.4%	17.5	11.2%	6.0%	7.6%
N#CC(c1ccccc1)C(CC(=NO)c1ccccc1)c1ccccc1 (configuration not stated)	?	?	10.3µM*	23.1µM*	-25.6%
Cc1onc(-c2ccccc2)c1NC(=O)Nc1ccc(OC(F)F)cc1	6.5%	-6.0	?	-10.6%	9.4%
COC(=O)[C@H](NCc1ccc(OC)c(B(O)O)c1)C(C)C	-1.2%	-14.1	0.7%	-4.7%	-0.4%
NNC(=O)Cn1nc2n(c1=O)-c1ccccc1SC2	-3.4%	-6.9	8.1%	-20.7%	-1.4%
Cc1cc2nc(CCN3CCOCC3)n(S(=O)(=O)c3ccc(C(C)(C)C)cc3)c2cc1C	-3.7%	11.2	?	18.4µM*	2.9%
Cc1ccc(C(=O)Nc2nc(-c3ccccc3)c(-c3ccccc3)o2)cc1	-3.6%	-9.5	18.4µM*	20.6µM*	?
COCCn1c(CN(C)Cc2ccccc2)nc2c1c(=O)n(C)c(=O)n2C	18.2%	46.3	?	?	-11.4%
O=[N+]([O-])c1ccc(Cl)c(/C=N/n2c(-c3ccncc3)n[nH]c2=S)c1	-7.2%	38.7	?	18.4µM*	?
COc1ccc(N2CCN(C(=O)CSc3ccc(C)cc3)CC2)cc1	20.8%	-14.8	?	-3.5%	10.6%
COc1cc2ncc(-c3ccccc3)nc2cc1OC	/	/	25.1µM*	20.6µM*	/
CC#CC#Cc1cccc(=O)o1	?	-74.9*	?	?	20.6µM*
